Growth data for seven compounds are collected here from PubChem BioAssay (NCI).

The panel holds about 83,000 compounds, 20% with a hit somewhere; the sample as a whole holds those more often.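 The endpoint reported here, percent growth, reads 100 for growth as untreated, 0 for no net growth and -100 for all cells dead.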 A number with no mark means an inactive call. Calls of active or inactive are those of the source. How the source made its calls: active means growth percent below 10; inactive means the rest.

Assay in all cases: NCI-60 one-dose screen, 48 h (100 = growth as untreated, 0 = no growth, -100 = all killed)
Common to all, as to settings: 10 µM unless noted

Assay [1] deals with NCI-H23 lung.
Assay [2] relates to NCI-H226 lung.
The test system of assay [3] is NCI-H322M lung.
Assay [4] relates to HOP-62 NSCLC.
Assay [5] relates to NCI-H460 lung.
Assay [6] has as its system HOP-92 NSCLC.
Assay [7] deals with NCI-H522 lung.
The subject of assay [8] is A549/ATCC NSCLC.
Assay [9] deals with 786-0 renal.
For assay [10], the system named is COLO 205 colon.
The subject of assay [11] is DU-145 prostate.
For assay [12], the system named is K-562 leukemia.
The test system of assay [13] is MALME-3M melanoma.
For assay [14], the system named is MDA-MB-231 breast.
Assay [15] concerns RXF 393 renal.
The test system of assay [16] is SF-268 CNS.
The subject of assay [17] is SF-295 CNS.
For assay [18], the system named is SF-539 CNS.
Assay [19] relates to UACC-257 melanoma.
In assay [20] the test system is M14 melanoma.

With `COc1cc(NN=C(c2ccc(O)cc2)c2ccc(O)cc2)c([N+](=O)[O-])cc1[N+](=O)[O-]`, the growth in [1] is 5.6% (active); in assay [2] it was 110%; in assay [3], 94.3%; in assay [4] it was -1.66% (active); in [5], 1.73% (active); in [6] it was 70.2%. The growth in assay [7] is -49.9% (active); in assay [8], -5.34% (active); in assay [9], -29.5% (active); in assay [10] it was 12.7%; in assay [11] it was 90.5%; in assay [12], 109%. The growth was 120% in [13]; 91.9% in assay [14]; -34.4% (active) in [15]; 72.3% in assay [16]; 112% in [17]; 5.64% (active) in [18]. Also, the growth in assay [19] is -14.4% (active); in [20], -15.9% (active).
Turning to `C[n+]1c2ccccc2nc2c(N)cc(N)cc21`, the growth was 71.9% in assay [1]; 37.2% in [2]; 71.2% in assay [3]; 56.6% in assay [4]; 86.6% in assay [5]; 84.2% in assay [6]. The growth in assay [7] is 52.2%; in [8] it was 82%; in assay [9], 62.2%; in assay [10], 49.8%; in [11], 93.5%; in assay [12], 36.4%. Also, the growth in [13] was 3.51% (active); in [14] it was 87.3%; in assay [15], 112%; in [16], 24.8%; in assay [17], 89.5%; in assay [18], 48.6%. For the same compound, the growth in [19] is 92.8%; in [20] it was 96%.
Consider `CCc1ccc(NC(=O)N[C@@H](Cc2cc(F)cc(F)c2)C(=O)N[C@@H]2C(=O)N3C[C@H](O)C[C@H]3C(=O)N3CCOC[C@H]3C(=O)N[C@@H](C)C(=O)N3C[C@H](C)C[C@H]3C(=O)O[C@H]2C)cc1`, for which the growth in assay [1] was 34.5%; in assay [2], 63.2%; in [3], 84.3%; in assay [4], 72.9%; in assay [5], 46.5%; in [6], 10.3%. For the same compound, the growth in assay [7] was 27%; in [8], 79.3%; in [9], 89.1%; in [10], 11.1%; in assay [11], 42.6%; in assay [12] it was 24.7%. The growth was 39.4% in [13]; 16.1% in assay [14]; 88.1% in [15]; 29.1% in assay [16]; 81.9% in [17]; 55.8% in [18]. For the same compound, the results for the growth in [19] and in assay [20] were 21.5% and 84.8%, respectively.
Take `CCOC(=O)c1nn(C2CCCCO2)c2ccc(NS(=O)(=O)c3ccc(C)cc3)cc12` (configuration not stated): the growth is 100% in [1]; 102% in [2]; 104% in assay [3]; 101% in assay [4]; 99.4% in assay [5]; 96.4% in [6]. Besides, the growth in [7] was 98%; in assay [8], 95.1%; in [9], 94.4%; in assay [10], 121%; in assay [11], 106%; in [12], 82.8%. In addition, the growth is 102% in assay [13]; 94.2% in assay [14]; 119% in [15]; 96.2% in assay [16]; 99.7% in [17]; 105% in assay [18]. Also, the results for the growth in assay [19] and in assay [20] were 97% and 101%, respectively.
As to `COc1cc(/C=C/C(=O)/C=C/c2ccc(-n3ccnc3)cc2)ccc1O`, the growth in [1] was 60.6%; in assay [2] it was 77.9%; in [3], 94.8%; in assay [4], 97.9%; in assay [5], 76.4%; in assay [7] it was 89.5%. For the same compound, the growth is 69.3% in [8]; 107% in assay [9]; 52.4% in [10]; 54.4% in [11]; 7.93% (active) in assay [12]; 79.3% in assay [13]. For the same compound, the growth in [14] was 63.7%; in [15], 26.8%; in [16], 54.8%; in assay [17], 75.2%; in [18], -0.198% (active); in [19], 84.7%. Also, the growth in assay [20] was 104%.
Consider `COCc1nc2ccccc2[nH]1`, for which the growth in [1] was 103%; in [2], 100%; in assay [3] it was 100%; in [4], 105%; in assay [5] it was 106%; in assay [7], 96.3%. For the same compound, the growth in assay [8] was 100%; in assay [9] it was 99.4%; in [10], 109%; in assay [11] it was 113%; in [12], 99%; in [13], 98.7%. The growth in [14] was 100%; in assay [15] it was 117%; in [16], 108%; in assay [17], 95.1%; in [18] it was 92.8%; in assay [19] it was 104%. Also, the growth in assay [20] is 100%.
As to `CC[C@]12C=CCN3CC[C@@]4(c5ccc(OC)cc5N(C)[C@H]4[C@@](O)(C(=O)OC)[C@@H]1OC(=O)CCC(=O)O[C@H]1CC[C@H]4[C@@H]5CCC6=CC(=O)CC[C@@H]6[C@H]5CC[C@]14C)[C@@H]32`, the growth in [1] is 12.9% [100 µM]; in assay [2], -18.3% [100 µM] (active); in assay [3] it was 36.1% [100 µM]; in assay [4], 21.9% [100 µM]; in assay [5], 1.51% [100 µM] (active); in assay [7], 3.35% [100 µM] (active). Besides, the growth in assay [8] was 14.5% [100 µM]; in assay [9], 10.2% [100 µM]; in [10] it was -87.6% [100 µM] (active); in assay [11], 26% [100 µM]; in [12], 7.54% [100 µM] (active); in [13], -16.4% [100 µM] (active). Moreover, the growth in [14] was -39.4% [100 µM] (active); in assay [15], -27.5% [100 µM] (active); in [16] it was 31.9% [100 µM]; in assay [17], 4.5% [100 µM] (active); in [18], -40.4% [100 µM] (active); in [19], 14.8% [100 µM]. In addition, the growth in assay [20] was 1.67% [100 µM] (active).
